This note sets out measurements from PubChem BioAssay (NCATS).

Results filed as inconclusive are left out. Active and inactive are the calls of the source. Unless noted, the call rests on the fitted dose curve; in most records, active means well fitted curve in either direction with a large enough effect (not every such curve was filed as active); inconclusive means small, poorly fitted or top-dose-only effect, or another doubt; inactive means flat fitted curve, though single readings scatter.

Test [1] is described as follows: AP1 Signaling Pathway (AID 357).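 Further: ME-180 reporter cells stimulated with EGF at its EC50 level; on the % scale 0 is the no-effect control and ±100 the full control effect.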 Particulars: ME-180 AP-1-bla reporter, EGF-induced, beta-lactamase ratio, 5 h; at 7.69 µM (top of the series) unless noted. Put shortly:
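Beta-lactamase reporter under AP-1 response element, ME-180 background. Stimulus: EC50 EGF. Compound exposure 5 h, 37 °C. Detection: CCF4, 2.5 h RT, 460/530 nm. Values: AC50 from titration.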

For test [2], the target named is Cytochrome P450 1A2 (Homo sapiens) (UniProt P05177). Nature of the test: p450-cyp1a2 (AID 410; calls by dose curve; further: potency means the concentration at half of the fitted maximal effect). Summed up: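 Luminescent demethylation readout: Luciferin-ME (100uM, equal to Km) turned over by 20nM CYP1A2 for 60 min at room temperature after NADPH regeneration addition, following 10 min compound preincubation. Normalization used 57 uM furafylline as full inhibition.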
Chain of Cytochrome P450 1A2 (Homo sapiens) (P05177 whole entry, looked up): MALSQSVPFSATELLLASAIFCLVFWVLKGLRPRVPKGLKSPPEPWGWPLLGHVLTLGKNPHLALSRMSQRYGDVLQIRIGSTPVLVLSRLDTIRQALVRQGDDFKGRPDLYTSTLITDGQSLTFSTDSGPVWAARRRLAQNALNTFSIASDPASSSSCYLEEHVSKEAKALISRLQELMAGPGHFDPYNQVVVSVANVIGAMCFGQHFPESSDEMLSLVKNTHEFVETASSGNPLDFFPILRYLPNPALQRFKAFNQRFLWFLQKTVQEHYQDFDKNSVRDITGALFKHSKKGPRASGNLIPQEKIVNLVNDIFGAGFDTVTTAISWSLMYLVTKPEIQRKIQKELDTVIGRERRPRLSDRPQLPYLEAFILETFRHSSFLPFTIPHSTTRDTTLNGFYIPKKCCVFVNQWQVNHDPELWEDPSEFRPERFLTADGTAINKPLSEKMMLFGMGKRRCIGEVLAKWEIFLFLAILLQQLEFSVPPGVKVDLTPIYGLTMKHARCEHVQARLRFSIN

A short description of test [3]: NFAT Signaling Pathway (AID 444).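 Further: carbachol stimulus at about its EC50 of 1 µM final; on the % scale 0 is the no-effect control and ±100 the full control effect.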 Particulars: Jurkat NFAT-bla M1, carbachol, beta-lactamase ratio, 5 h; at 7.69 µM (top of the series) unless noted. Summed up: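 Read-out: CCF4 FRET ratio (460 nm/530 nm) after 1 h RT dye loading, used for %activity and AC50 from titration series. Cells: Jurkat NFAT-β-lactamase/M1 line, treated with compound plus 1 uM carbachol for 5 h, 37 °C.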

Test [4] in a line: Stat Signaling Pathway (AID 446).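 Further: ME-180 cervical cancer cells given 40 pM IL-6 alongside compound; SIE-controlled beta-lactamase reporter measured as 460/530 nm FRET emission ratio; on the % scale 0 is the no-effect control and ±100 the full control effect.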 Particulars: ME-180 (cervical carcinoma) SIE beta-lactamase reporter, IL-6 stimulated, 5 h; at 7.69 µM (top of the series) unless noted. Put shortly:
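Compound effects on IL-6-induced STAT reporter activity were measured in ME-180 cells. After overnight culture, cells were co-treated with 40 pM IL-6 for 5 hrs before beta-lactamase substrate loading at room temperature.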

In test [5] the target is Glucocorticoid receptor (Homo sapiens) (UniProt P04150). Briefly: GR-GFP Redistribution (AID 450;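 active means compounds whose dose series gives a full or clear partial fitted curve of increased nuclear translocation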; further: potency means the concentration at half of the fitted maximal effect). Particulars: U2OS GR-GFP nuclear translocation, laser cytometry, 2 h.
Chain of Glucocorticoid receptor (Homo sapiens) (P04150 whole entry, looked up): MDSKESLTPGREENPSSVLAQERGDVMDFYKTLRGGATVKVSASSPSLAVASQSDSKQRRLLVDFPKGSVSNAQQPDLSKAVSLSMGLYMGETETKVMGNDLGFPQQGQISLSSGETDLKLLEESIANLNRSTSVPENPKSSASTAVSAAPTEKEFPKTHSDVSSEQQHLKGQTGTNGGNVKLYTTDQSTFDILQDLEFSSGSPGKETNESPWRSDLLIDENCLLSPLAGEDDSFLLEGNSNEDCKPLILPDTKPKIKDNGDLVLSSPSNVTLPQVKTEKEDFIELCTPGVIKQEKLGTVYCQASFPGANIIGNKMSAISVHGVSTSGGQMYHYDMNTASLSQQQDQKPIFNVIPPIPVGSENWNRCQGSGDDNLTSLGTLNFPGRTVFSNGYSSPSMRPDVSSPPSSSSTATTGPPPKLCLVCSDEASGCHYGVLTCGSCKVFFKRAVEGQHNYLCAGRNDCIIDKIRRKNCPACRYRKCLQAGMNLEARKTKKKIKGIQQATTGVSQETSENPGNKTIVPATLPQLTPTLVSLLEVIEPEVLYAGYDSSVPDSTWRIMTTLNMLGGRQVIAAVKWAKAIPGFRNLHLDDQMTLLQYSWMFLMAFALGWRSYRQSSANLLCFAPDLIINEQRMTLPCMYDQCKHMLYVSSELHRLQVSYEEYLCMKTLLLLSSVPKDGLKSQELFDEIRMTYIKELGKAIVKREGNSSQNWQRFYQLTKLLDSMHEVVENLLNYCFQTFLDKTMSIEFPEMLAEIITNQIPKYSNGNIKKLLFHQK
Test [6] has the same target. Nature of the test: GR-EFC Redistribution (AID 451; calls by dose curve; further: potency means the concentration at half of the fitted maximal effect). The following applies: CHO-K1 GR-EFC translocation, beta-gal luminescence, 2 h. Summed up:
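Translocation of GR-ED fusion to nuclear EA restores b-gal, read by luminescence after 1 h room-temperature detection. Engineered CHO-K1 biosensor cells, 1,000/well, exposed 2 h at 37 C to titrations up to 46 uM final.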

The target in test [7] is Mitogen-activated protein kinase 10 (Mus musculus) (UniProt Q61831). Nature of the test: JNK3 AlphaScreen Assay (AID 530).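 Further: kinase came from lysate of stimulated human HepG2 cells; signal reports phosphorylation of biotinylated GST-cJun 1-79 at Ser73 with 10 µM ATP; on the % scale 0 is the no-effect control and ±100 the full control effect.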 Summed up: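 qHTS titrations with 15 min compound pre-incubation before adding ATP (10 uM final). Read-out: AlphaScreen of Ser73-phosphorylated biotin-GST-cJun using HepG2 lysate JNK3 activated by IL-1β and TNFα.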
In test [8] the target is 3',5'-cyclic-AMP phosphodiesterase 4B (Homo sapiens) (UniProt Q07343). Briefly: qHTS Assay for Inhibitors of PDE-IV (AID 607; active means well fitted activation curve with a large enough effect in the main read-out, with a control signal flat, not every such curve was filed as active; further: % of control where 0% means no effect). Put shortly: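 ACTOne HEK293 cells carry a modified cAMP-gated CNG channel and express endogenous PDE4; plated 1000 cells/well, compounds up to 22.9 uM final. Membrane-potential dye fluorescence (ex 535/em 590) was read; parental cells received 10 uM forskolin + 100 uM RO 20-1724.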
Chain of 3',5'-cyclic-AMP phosphodiesterase 4B (Homo sapiens) (Q07343 whole entry, looked up): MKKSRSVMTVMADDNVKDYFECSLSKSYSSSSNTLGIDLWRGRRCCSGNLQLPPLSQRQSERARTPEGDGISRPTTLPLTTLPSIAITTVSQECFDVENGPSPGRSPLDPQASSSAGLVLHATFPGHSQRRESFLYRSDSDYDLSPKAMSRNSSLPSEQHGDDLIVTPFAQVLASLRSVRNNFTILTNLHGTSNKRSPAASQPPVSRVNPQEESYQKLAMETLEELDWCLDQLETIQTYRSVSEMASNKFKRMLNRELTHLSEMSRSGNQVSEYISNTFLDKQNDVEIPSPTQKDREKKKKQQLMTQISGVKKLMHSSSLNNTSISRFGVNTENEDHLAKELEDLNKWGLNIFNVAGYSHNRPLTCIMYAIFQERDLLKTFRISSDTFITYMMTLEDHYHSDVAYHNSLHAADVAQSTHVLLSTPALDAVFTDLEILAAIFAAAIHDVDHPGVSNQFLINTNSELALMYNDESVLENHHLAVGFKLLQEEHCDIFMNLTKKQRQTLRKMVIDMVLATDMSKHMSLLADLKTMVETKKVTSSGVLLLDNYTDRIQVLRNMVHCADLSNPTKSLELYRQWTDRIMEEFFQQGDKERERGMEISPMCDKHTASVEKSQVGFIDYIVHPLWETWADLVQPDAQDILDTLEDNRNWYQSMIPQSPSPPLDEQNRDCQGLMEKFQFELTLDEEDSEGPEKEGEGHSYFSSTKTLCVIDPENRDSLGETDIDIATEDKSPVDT

Test [9] addresses Cytochrome P450 3A4 (Homo sapiens) (UniProt P08684). Briefly: qHTS Assay for Inhibitors and Substrates of Cytochrome P450 3A4 (AID 884; active means well fitted curve in the direction sought with a large enough effect; an effect the other way counts as inactive or inconclusive; further: potency means the concentration at half of the fitted maximal effect; nearly all actives have a fitted effect of over 50% in size). Summed up:
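Luminescent readout of luciferin produced by CYP3A4 (20 nM) dealkylation of Luciferin-PPXE, 25 uM (its KM). NADPH-driven reaction ran 60 min at RT after 10 min compound preincubation; data scaled to 57 uM ketoconazole as 100% inhibition.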

For test [10] the target is unchanged. Briefly: qHTS Assay for Activators of Cytochrome P450 3A4 (AID 885; active means well fitted curve in the direction sought with a large enough effect; an effect the other way counts as inactive or inconclusive; further: nearly all actives have a fitted effect of over 65% in size). Put shortly: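 CYP3A4 activity: Luciferin-PPXE O-dealkylation, 25uM substrate, 200mM KPO4, RT throughout. Read-out is luciferase luminescence; higher values reflect activation.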
A short description of test [11]: Confirmation and Secondary Assay for Modulators of Hemoglobin Beta Chain Splicing at IVS2 654 locus (AID 910; active means well fitted curve in the direction sought with a large enough effect; an effect the other way counts as inactive or inconclusive;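 further: HeLa cells stably carrying EGFP split by mutant beta-globin IVS2-654 intron; per-well total GFP intensity by laser scanning cytometry after 2-day treatment; % of control where 0% means no effect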). Put shortly: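 Readout: per-well total peak green fluorescence (488 nm ex, 500–520 nm em) from objects 5–250 µm, reflecting correct splicing of an EGFP-654 reporter. Compounds were applied for 2 days at 37 °C to overnight-plated HeLa EGFP-654 cells; controls were DMSO and 500 nM IVS2-654 PNA.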

Test [12] is described as follows: qHTS Assay for Lipid Storage Modulators (AID 1519; calls by dose curve). Particulars: Drosophila S3 cells, BODIPY lipid droplet/cell ratio, laser cytometry, cells loaded with oleic acid; for activity change, negative = inhibition: at 57.5 µM (top of the series). Summed up:
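Cells seeded at 5,000 per well were treated with compounds over a concentration series and loaded with oleic acid (400 uM, as added). Lipid droplet fluorescence (488 nm excitation, 500-530 nm channel) was read by laser-scanning cytometry and normalized to 20 uM Triacsin C.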

Test [13] concerns the target Ubiquitin carboxyl-terminal hydrolase 1 (Homo sapiens) (UniProt O94782). Briefly: Inhibitors of USP1/UAF1: Pilot qHTS (AID 504865; active means well fitted curve in the direction sought with a large enough effect; an effect the other way counts as inactive or inconclusive; further: nearly all actives have a fitted effect of over 35% in size; further: potency means the concentration at half of the fitted maximal effect). Summed up:
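Deubiquitinase activity followed as kinetic rhodamine fluorescence release from 150 nM Ub-Rho. 1 nM USP1/UAF1 with compound, after 15 min room-temperature preincubation, in HEPES pH 7.8 buffer containing TCEP, EDTA, BSA and Tween-20.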

Test [14] can be described thus: Primary qHTS for small molecule stabilizers of the endoplasmic reticulum resident proteome: Secreted ER Calcium Modulated Protein (SERCaMP) assay (AID 1508630; active means well fitted curve in the direction sought with a large enough effect; an effect the other way counts as inactive or inconclusive; further: on the % scale 0 is the no-effect control and ±100 the full control effect). Summed up:
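The SH-SY5Y reporter protocol was run at 3 concentrations up to 38.3 uM (primary) or 11 concentrations (follow-up): 16 h compound, 100 nM thapsigargin for 4 h, then extracellular luciferase luminescence.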

Test [15] concerns the target Lysosomal acid glucosylceramidase (Homo sapiens) (UniProt P04062). Nature of the test: Glucocerebrosidase-p2 (AID 348; in the data active means potency below about 10 µM; further: potency means the concentration at half of the fitted maximal effect). The following applies: purified GBA, blue fluorogenic substrate, 40 min. Summed up:
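Normal human glucocerebrosidase (0.2 nM) with blue fluorogenic substrate (80 uM final) in citrate/phosphate pH 5.9 with 10mM sodium taurocholate, 0.01% tween-20; 40 min RT, NaOH/glycine stop; fluorescence Ex 365/Em 440; AC50 from a titration from 0.6 nM upwards.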

[16] abbreviates: measured here: cell count channel max response.
Setting [17] is: measured here: lipid channel max response.

Chain of Ubiquitin carboxyl-terminal hydrolase 1 (Homo sapiens) (O94782 whole entry, looked up): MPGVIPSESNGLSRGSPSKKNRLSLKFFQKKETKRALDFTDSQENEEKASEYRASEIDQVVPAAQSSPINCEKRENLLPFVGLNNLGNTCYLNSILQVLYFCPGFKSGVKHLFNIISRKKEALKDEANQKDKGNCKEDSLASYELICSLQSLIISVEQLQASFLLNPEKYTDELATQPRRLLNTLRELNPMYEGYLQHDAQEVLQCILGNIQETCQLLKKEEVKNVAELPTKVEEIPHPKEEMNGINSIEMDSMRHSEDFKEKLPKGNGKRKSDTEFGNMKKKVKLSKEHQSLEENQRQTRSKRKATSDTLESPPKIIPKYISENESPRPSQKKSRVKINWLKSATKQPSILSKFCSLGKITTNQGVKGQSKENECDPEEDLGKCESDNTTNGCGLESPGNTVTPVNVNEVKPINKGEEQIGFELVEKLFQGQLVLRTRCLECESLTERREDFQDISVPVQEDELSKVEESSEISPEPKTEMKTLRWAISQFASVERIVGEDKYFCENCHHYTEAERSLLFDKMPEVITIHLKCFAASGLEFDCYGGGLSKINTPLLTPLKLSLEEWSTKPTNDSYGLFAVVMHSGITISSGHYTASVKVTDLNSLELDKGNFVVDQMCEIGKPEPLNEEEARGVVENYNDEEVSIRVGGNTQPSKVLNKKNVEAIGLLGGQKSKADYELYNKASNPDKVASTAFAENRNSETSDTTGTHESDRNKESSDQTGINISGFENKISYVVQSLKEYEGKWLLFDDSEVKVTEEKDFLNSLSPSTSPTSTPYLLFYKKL
Chain of Cytochrome P450 3A4 (Homo sapiens) (P08684 whole entry, looked up): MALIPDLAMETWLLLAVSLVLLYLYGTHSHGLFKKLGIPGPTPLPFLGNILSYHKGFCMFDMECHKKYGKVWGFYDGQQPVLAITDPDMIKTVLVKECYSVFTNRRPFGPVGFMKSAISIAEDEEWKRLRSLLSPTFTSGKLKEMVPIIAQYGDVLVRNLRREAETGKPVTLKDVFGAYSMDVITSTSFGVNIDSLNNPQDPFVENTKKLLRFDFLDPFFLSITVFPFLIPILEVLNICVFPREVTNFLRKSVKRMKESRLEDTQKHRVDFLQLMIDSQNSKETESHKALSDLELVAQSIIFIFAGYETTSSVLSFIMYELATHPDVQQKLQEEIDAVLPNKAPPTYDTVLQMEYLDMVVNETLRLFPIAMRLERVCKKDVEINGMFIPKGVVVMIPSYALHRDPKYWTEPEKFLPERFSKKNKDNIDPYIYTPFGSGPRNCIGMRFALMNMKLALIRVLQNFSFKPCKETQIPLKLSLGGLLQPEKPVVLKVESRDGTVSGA
Chain of Lysosomal acid glucosylceramidase (Homo sapiens) (P04062 whole entry, looked up): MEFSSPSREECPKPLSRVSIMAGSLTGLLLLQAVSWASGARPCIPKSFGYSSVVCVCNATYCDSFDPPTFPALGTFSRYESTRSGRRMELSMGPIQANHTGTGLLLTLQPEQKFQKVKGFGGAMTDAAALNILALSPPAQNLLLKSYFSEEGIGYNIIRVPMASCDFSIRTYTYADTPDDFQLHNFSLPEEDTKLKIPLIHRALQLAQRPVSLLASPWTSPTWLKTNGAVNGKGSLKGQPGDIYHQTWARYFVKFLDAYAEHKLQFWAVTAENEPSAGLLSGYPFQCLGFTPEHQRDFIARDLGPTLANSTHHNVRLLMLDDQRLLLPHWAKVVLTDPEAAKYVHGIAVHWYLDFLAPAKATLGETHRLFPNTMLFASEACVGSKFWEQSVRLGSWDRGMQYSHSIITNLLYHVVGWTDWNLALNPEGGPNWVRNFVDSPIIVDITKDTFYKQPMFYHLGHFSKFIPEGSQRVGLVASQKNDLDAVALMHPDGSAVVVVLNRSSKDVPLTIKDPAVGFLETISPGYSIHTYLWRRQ

`c1nc(NCCN2CCOCC2)c2cc(-c3ccc4c(c3)OCO4)ccc2n1`: the activity change, negative = inhibition in test [1] was -13.5% (inactive); in test [3], 1.02% (inactive); in test [12] it was 10.6% (inactive). The Potency in test [2] is 2.51 µM (active); in [5], > 46 µM (inactive); in test [6] it was > 46 µM (inactive); in test [9] it was 5.01 µM (active). Besides, the activity, negative = inhibition in test [4] was -4.03% (inactive). The Potency result in [7], in test [8], in test [10], in [11] and in test [13] was “inactive” in each case. Moreover, the max response in test [12] (setting [16]) came to 2.73%; in [12] (setting [17]), 12.8%. Further, the result in test [14] was inactive.
For the compound `N#Cc1cccc(NC(=O)N2CCCC3(CCN(S(=O)(=O)c4ccccc4)CC3)C2)c1`, the results for the Potency in test [15] and in test [6] were > 11.4 µM (inactive) and > 46 µM (inactive), respectively. Besides, the activity, negative = inhibition in test [4] is -2.4% (inactive). The Potency entry in test [7] and in test [8] was “inactive” throughout. Also, the activity change, negative = inhibition in [12] was -3.45% (inactive). In addition, the values for the max response in test [12] (setting [16]) and in test [12] (setting [17]) were 1.48% and -1.95%, respectively. Moreover, the outcome in test [14] was inactive.
Regarding `CNc1nc(-c2ccccc2C(F)(F)F)nc2ccccc12`, the activity change, negative = inhibition in test [1] is -1.48% (inactive); in test [3] it was 5.59% (inactive); in [12] it was 5.47% (inactive). Moreover, the values for the Potency in test [2], in [5] and in test [6] were 0.251 µM (active), > 46 µM (inactive) and > 46 µM (inactive), respectively. For the same compound, the activity, negative = inhibition in [4] is 3.95% (inactive). Further, the Potency entry in test [7] and in test [8] was “inactive” each time. Further, the max response in [12] (setting [16]) worked out at 10%; in [12] (setting [17]), 19.8%. Also, the outcome in [14] was inactive.
On to `CN(C)Cc1ccccc1-c1nccc(NCc2cccs2)n1`, for which the activity change, negative = inhibition in test [1] is 3.22% (inactive); in [3], -11.6% (inactive); in [12], 10.9% (inactive). For the same compound, the Potency in test [2] is 0.794 µM (active); in test [5] it was > 46 µM (inactive); in test [6], > 46 µM (inactive). In addition, in test [4], the activity, negative = inhibition is 0.159% (inactive). Moreover, the Potency result in [7] and in test [13] was “inactive” each time. Also, the max response in [12] (setting [16]) is 4.85%; in test [12] (setting [17]), 9.23%. In addition, in [14], the outcome was inactive.
For `Cc1ccccc1-c1nc(NCc2cccnc2)c2ccccc2n1`, the activity change, negative = inhibition in test [1] is -6.01% (inactive); in test [3] it was -1.21% (inactive); in [12], 1.87% (inactive). The Potency was 0.501 µM (active) in test [2]; > 46 µM (inactive) in test [5]; > 46 µM (inactive) in test [6]; 0.501 µM (active) in [9]; 28.2 µM (active) in [13]. Further, the activity, negative = inhibition in test [4] was 3.29% (inactive). Moreover, the Potency result in test [7], in test [10] and in test [11] was “inactive” in each case. Also, the max response in test [12] (setting [16]) was -7.11%; in test [12] (setting [17]), -4.19%. Besides, in test [14], the result was inactive.
With `FC(F)(F)c1ccccc1-c1cncnc1Nc1ccccc1`, the values for the activity change, negative = inhibition in test [1], in [3] and in test [12] were -9.67% (inactive), 9.21% (inactive) and 4.42% (inactive), respectively. Further, the Potency was 25.1 µM (active) in test [2], > 46 µM (inactive) in test [5] and > 46 µM (inactive) in test [6]. Also, the activity, negative = inhibition in test [4] is 7.53% (inactive). For the same compound, the Potency result in test [7], in test [10], in test [11] and in [13] was “inactive” throughout. Moreover, the values for the max response in test [12] (setting [16]) and in test [12] (setting [17]) were 10.3% and 16.8%, respectively. The outcome in test [14] was inactive.
For the compound `COc1ccc(CNc2cc(-c3ccccc3CN(C)C)ncn2)c(OC)c1`, the activity change, negative = inhibition in [1] is -0.546% (inactive); in test [12] it was 3.53% (inactive). For the same compound, the Potency in [2] was 15.8 µM (active); in test [5], > 46 µM (inactive); in [6], > 46 µM (inactive). In test [4], the activity, negative = inhibition is 10.5% (inactive). Further, the Potency entry in test [7], in [8], in test [10], in test [11] and in test [13] was “inactive” throughout. Moreover, the max response amounted to 8.17% in [12] (setting [16]) and 12.8% in [12] (setting [17]). In addition, the result in test [14] was inactive.
